Compounds with a hit are over-represented: about 6.5% of the library has one in this group of screens.
Giardia kill = kills Giardia lamblia | Giardia lamblia trophozoite viability | activity change, % at 7.66 µM, hits read low | 340,000 compounds, 0.15% hits; in the data active = activity change below about -80%; inconclusive = between about -30% and that limit;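 also: parasites exposed to compound for two days anaerobically before the ATP read; % is scaled to controls: 0 for no effect and ±100 for the full control effect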
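Trophozoite viability was measured as ATP-dependent luminescence, read 15-30 min after reagent addition. Before that, parasites at 100 cells/well were exposed to compounds for 48 h, anaerobically, at 37 deg C.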
HT1080 IDH1KD tx = HT-1080 IDH1 knockdown cell toxicity (counter line) | HT-1080 IDH1 knockdown viability, ATP luminescence, 48 h | Potency, µM (doses to about 46.1 µM), for inactives: top-dose activity, negative = toxicity, hits mostly cytotoxic | 360,000 compounds, 2% hits | AID 686971;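 also: potency is read from the fitted curve at half-maximal effect; 0% = DMSO wells and -100% = cell-free medium wells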
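Assay cells: HT-1080 with IDH1 knockdown, 750 per well, RPMI/5% FBS. Exposure: 48 h at 37 °C following 2 h pre-incubation. Read: CellTiter-Glo luminescence; fitted concentration-response, curve class assigned.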
HepG2 tox = counter-screen for TGF-b inhibitors: cytotoxicity in HepG2 cells; HepG2 CAGA-GFP viability, ATP luminescence, 18 h; Potency, µM (highest dose often 46.1 µM), without a hit: at the top dose activity change, negative = cytotoxicity, usual class: cytotoxic; 410,000 compounds, 0.76% hits; AID 588856; also: potency is read from the fitted curve at half-maximal effect
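HepG2 CAGA-GFP cells (1000/well, DMEM with 1% FBS) received compound, then TGF-beta at 500 pg/mL final, and were incubated 18 hours at 37 degrees C. Viability was read by CellTiter-Glo luminescence. Media-only wells were set as complete cell-killing and DMSO as no toxicity.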
HT1080-NT tox = kills 2HG-producing HT-1080-NT fibrosarcoma cells; Potency, µM (titrated, usually from 46.1 µM), inactives show top-dose activity, negative = less viability, hits mostly cytotoxic; 360,000 compounds, 1.6% hits; AID 686970; HT-1080-NT fibrosarcoma viability, CellTiter-Glo ATP luminescence, 48 h;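 also: NT is the 2HG producing partner of a matched IDH1 knockdown line; potency is read from the fitted curve at half-maximal effect; 0% = DMSO-treated cells and -100% = media-only wells without cells; nearly all actives have a fitted effect of over 55% in size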
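Read-out is CellTiter-Glo luminescence after 10 minutes at room temperature, following 48 hours' compound treatment of HT-1080-NT cells (750 cells/well, RPMI, 5% FBS, 37 degrees C).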
IL1B secr inh = blocks inflammasome-driven IL-1 beta release; 360,000 compounds, 4.7% hits; AID 743279; THP-1 LPS/ATP IL-1B secretion, AlphaLISA, 16 h; active compounds read low; activity change, % at 57.5 µM; in the data active = activity change below about -50%; inconclusive = mostly about -30% to -49%; also: % is scaled to controls: 0 for no effect and ±100 for the full control effect
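THP-1 cells pretreated 1 hr with compounds (up to 57.5 uM final), then stimulated with LPS (250 ng/mL final) plus ATP (1.25 mM final); secreted IL-1B measured by AlphaLISA after 16 hr, decreased signal indicating inhibition.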
TGFb SMAD3 inh = blocks TGF-b signaling; 410,000 compounds, 1.2% hits; HepG2 CAGA-GFP TGF-b/SMAD3 reporter, GFP fluorescence, 18 h; TGF-beta stimulated, 500 pg/mL final; Potency, µM (doses to about 46.1 µM), without a hit: top-dose activity, negative = inhibition, hits mostly inhibitors; also: potency is read from the fitted curve at half-maximal effect; % is scaled to controls: 0 for no effect and ±100 for the full control effect; nearly all actives have a fitted effect of over 65% in size
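Using HEPG2 CAGA-GFP reporter cells at 1000 cells/well, we pinned test compounds, stimulated with recombinant TGF-beta (500 pg/mL final) and measured total well GFP after 18 h.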
The depositor's hits bear a star; ? = inconclusive; / = no result shown; ! = a repeat was not active; [ ] = another dose, or the depositor's remark. Unless noted, calls follow the shape of the dose curve; as a rule, active = well fitted curve in the direction sought with a large enough effect; inconclusive = small, poorly fitted or top-dose-only effect, or another doubt; inactive = no such curve, though single readings can be large; an effect the other way counts as inactive or inconclusive.

SMILES	Giardia kill	HT1080 IDH1KD tx	HepG2 tox	HT1080-NT tox	IL1B secr inh	TGFb SMAD3 inh
CN(C)C1CCN(Cc2cc(COCc3ccccc3)c3cccnc3c2O)C1 (stereo unspecified)	?	/	-13%	/	/	?
CC(C)NC(=S)NC(=O)/C=C/c1ccc(F)cc1	-9	2%	7%	-3%	-53*	?
O=C(NCC(c1cccs1)N1CCOCC1)c1cn(-c2ccccc2)nc1-c1ccc(F)cc1 (stereo unspecified)	16	0%	-2%	11%	-60*	-9%
COCCCNc1nc2c(c(=O)[nH]c(=O)n2C)n1CC(O)COc1ccc(Cl)cc1 (stereo unspecified)	/	/	4%	/	/	4%
COc1ccccc1NC(=O)c1cc2ccccc2o/c1=N\O	-6	0%	-9%	-1%	-18	-14%
O=C(C1CC1)N1N=C(c2ccc(Cl)cc2)CC1(O)C(F)(F)F (stereo unspecified)	-5	-7%	-34%	1%	-1	?
Cc1csc(NC(=O)CSc2nc(C(C)C)nc3ccccc23)n1	5	-25%	-12%	?	-96*	0%
COc1cccc(CNC(C)(C)CO)c1OCc1ccc(Cl)cc1	-25	-7%	-15%	-12%	-57*	?
O=C(Nc1ccc(N2CCN(C(=O)c3ccccc3)CC2)cc1)c1cc2ccccc2o1	-19	?	4%	-21%	-97*	3%
Cc1c(Cl)cccc1N=Cc1ccc([N+](=O)[O-])s1	-15	10µM*	-115%	13µM*	-102*	?
COc1ccccc1-n1c(=O)n(C)c2c(C(N)=O)nc(-c3cccc(OC)c3OC)nc21	/	/	-1%	/	/	-2%
O=C(CCc1c[nH]c2ccccc12)N1CCN(S(=O)(=O)c2ccccc2)CC1	21	15%	-15%	-2%	-1	-2%
Cn1cc(C2=C(c3cn(CCCSC(=N)N)c4ccccc34)C(=O)NC2=O)c2ccccc21	/	/	2µM*	/	/	0.71µM*
CCOc1ccc(NC(=O)Cn2c(=O)n(CCCCC(=O)NCc3ccc4c(c3)OCO4)c(=O)c3ccccc32)cc1	/	/	-40%	/	/	?
O=C(NC1CCC(O)CC1)c1ccc(-c2ccc(Cl)cc2)o1 (stereo unspecified)	-4	0%	0%	-2%	-62*	14%
COc1cccc(Nc2nc3ccccc3nc2NS(=O)(=O)c2ccc(NC(C)=O)cc2)c1	-4	-9%	-70%	-7%	0	?
Nc1nnc(-c2ccc(Cl)cc2Cl)s1	34	-2%	-5%	0%	-23	0%
Oc1c(Cl)cc(Cl)cc1CNc1nc2ccccc2[nH]1	-11	?	-17%	-30%	-84*	-11%
Cc1c(C(=O)O)oc2c1-c1nn(Cc3ccccc3Cl)cc1CC2	/	/	-13%	/	/	/
O=[N+]([O-])c1ccc(-c2ccc(/C=N/Nc3nc(NCc4ccccc4)nc(N4CCOCC4)n3)o2)cc1	-2	16µM*	-55%	18µM*	-91*	-26%
CCOc1ccc(C2=CS/C(=C(\C#N)c3nnc4n3CCCCC4)N2CC)cc1	7	?	-35%	-26%	-4	6%
CCC1(c2ccc(Cl)cc2)NC(=O)N(CC(=O)NC2CCCC(C)C2C)C1=O (stereo unspecified)	-2	-28%	-4%	-27%	-53*	-31%
NC(=O)/C=C\c1cn(-c2ccccc2)nc1-c1ccc2c(c1)OCCO2	-11	-1%	-12%	-2%	-60*	1%
COc1ccc(C(CNC(=O)c2oc3cc(C)c(C)cc3c2C)N2CCCCC2)cc1 (stereo unspecified)	?	7%	-1%	16%	12	-2%
CN(C)c1ccc(/C=C/c2nc3ccccc3c(=O)[nH]2)cc1	-92*	?	-6%	-23%	-7	8%
SMILES	Giardia kill	HT1080 IDH1KD tx	HepG2 tox	HT1080-NT tox	IL1B secr inh	TGFb SMAD3 inh
Cc1c(C(=O)N2CCOCC2)oc2ccccc12	6	-4%	4%	-3%[9.24 µM]	20	2%
O=C(Nc1nc2c(F)cccc2s1)c1ccc([N+](=O)[O-])o1	-97*	-7%	-20%	1%	-12	4%
CCC(C)[C@H](NC(=O)[C@@H]1Cc2ccccc2CN1)C(=O)NCc1ccc(C)cc1 (stereo partly specified)	/	1%	-1%	-6%	0	1%
Fc1ccc2c(c1)Sc1ccc(Cl)cc1CC2N1CCN(CCC2OCCO2)CC1 (stereo unspecified)	-20	?	-36%	?	-75*	?
CCc1cc(=O)oc2cc3occ(-c4ccc(OC)c(F)c4)c3cc12	13	5.2µM*	-44%	5.2µM*	42	-52%
COc1ccc(CCNC(=O)COC(=O)c2ccc(C)s2)cc1OC	-12	5%	2%	0%	8	-18%
Cn1cc([N+](=O)[O-])c(C(=O)Nc2ccc(C3CCCCC3)cc2)n1	-25	?	-105%	23µM*	/	?
CCOC(=O)n1c(=O)n(Cc2ccc(Cl)cc2Cl)c2ccccc21	0	-3%	9%	-23%	-8	?
CCN(CC)CCSc1nnc2c3ccccc3n(CCc3ccccc3)c2n1	9	-18%	-12%	-21%	?	-10%
COc1ccc(NC(C)=O)c([N+](=O)[O-])c1[N+](=O)[O-]	-22	-9%	-2%	-8%	-69*	-1%
CCSC1(SCC)N=C(N)C2(C#N)C(c3ccc(F)cc3)C12C#N (stereo unspecified)	1	?	-73%	?	-109*	?
COc1ccc(CCN2C(=O)N[C@@H](C(C)C)C2=O)cc1	?	10%	-3%	6%	46	6%
CSc1ccc(C(=O)C2CCCN(C(=O)c3ccc4c(c3)OCO4)C2)cc1 (stereo unspecified)	19	-7%	3%	1%	0	-3%
CC(C)C[C@@H](COCc1cccc(Cl)c1)N1CCN(C(=O)c2ccc(C(F)(F)F)cc2)CCC1=O	/	?	/	?	-50*	/
COc1ccc(-c2nnc(SC(C)C(=O)Nc3ccc4c(c3)OCCO4)o2)cc1 (stereo unspecified)	-7	1%	8%	-4%	?	6%
O=C(Nc1nc2c(Cl)cccc2s1)c1ccc(Br)o1	-5	-17%	-21%	-13%	-18	1%
Oc1ccc(NCc2ccccc2OCc2ccccc2)cc1	5	?	11µM*!	-21%	-74*	8.9µM*
O=C(CCc1ccccc1)Nc1cc(Cl)ccc1O	-7	-1%	-26%	1%	-7	?
Cc1nc2ccc(Cc3ccc4nc(C)[nH]c4c3)cc2[nH]1	5	-8%	6%	-14%	9	0%

Assay outcomes: PubChem BioAssay, National Center for Advancing Translational Sciences (NCATS)
